SARS PLpro yeast – qHTS of Yeast-based Assay for SARS-CoV PLP | S. cerevisiae expressing SARS-CoV PLpro, growth rescue | Potency, µM (highest dose often 32.9 µM), for inactives: at the highest dose activity, positive = growth rescue, most hits filed as activators | actives 0.19% (n = 330,000) | AID 485353, 2010; calls by dose curve; note: potency is the fitted concentration of half-maximal effect; 0% is about no effect; nearly all actives have a fitted effect of over 55% in size
HCV inh – qHTS Assay for Inhibitors of Hepatitis C Virus (HCV) | Huh7.5.1 HCVcc-Cre infection, luciferase reporter, 44 h | Potency, µM (series often up to 41.8 µM), inactives show at the highest dose activity change, negative = inhibition, most hits filed as inhibitors | actives 3.4% (n = 340,000); active = well fitted inhibition curve with a large enough effect; inconclusive = small, poorly fitted or top-dose-only effect, or another doubt; inactive = no such curve, though single readings can be large or run the other way; note: potency is the fitted concentration of half-maximal effect; % is set by controls: 0 for no effect and ±100 for the full control effect
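Antiviral activity was scored by luciferase reporter output from cells infected with HCVcc-Cre (~0.5 moi) in presence of compound, 44 h infection period, cells seeded 1,000/well 4 h prior.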
MARV entry inh – qHTS for inhibitors of binding or entry into cells for Marburg Virus. actives 1.8% (n = 300,000). Marburg virus pseudotyped entry inhibition, cell reporter. AID 540276, 2011. Potency, µM (top dose mostly 37.8 µM), for inactives: top-dose activity change, negative = inhibition, actives largely listed as inhibitors; calls by dose curve; tested in HEK293 cells; note: potency is the fitted concentration of half-maximal effect; % is set by controls: 0 for no effect and ±100 for the full control effect
FMDV inh – High Throughput Screening for Foot and Mouth Disease Virus Antivirals; FMDV antiviral cell-based qHTS; actives 1.2% (n = 410,000); Potency, µM (doses to about 57.9 µM), without a hit: top-dose activity change, negative = inhibition, usual class: inhibitors; AID 1159524, 2015; calls by dose curve; tested in HEK293T cells; note: read-out not given here; potency is the fitted concentration of half-maximal effect; % is set by controls: 0 for no effect and ±100 for the full control effect; nearly all actives have a fitted effect of over 45% in size
LASV entry inh – qHTS for Inhibitors of binding or entry into cells for Lassa Virus; Potency, µM (titrated, usually from 37.9 µM), without a hit: at the top dose activity change, negative = inhibition, usual class: inhibitors; AID 540256, 2011; actives 1.2% (n = 300,000); Lassa virus pseudotype entry inhibition, cell reporter; calls by dose curve; tested in HEK293 cells; note: potency is the fitted concentration of half-maximal effect; % is set by controls: 0 for no effect and ±100 for the full control effect; nearly all actives have a fitted effect of over 50% in size
HCMV antiviral – qHTS Assay for inhibitors of the human cytomegalovirus (HCMV). HFF cells, HCMV-luciferase reporter, 72 h; stronger effect = lower value. activity change, negative = inhibition, % at 57.5 µM. actives 4.5% (n = 410,000); in the data active = activity change below about -60%; inconclusive = no clear call, values can overlap the other calls; inactive = above about -39%; note: % is set by controls: 0 for no effect and ±100 for the full control effect
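Two-dose cell screen: HFF monolayers treated with compounds and infected with luciferase-expressing HCMV at 1 PFU/cell, 72 h at 37C, then lysed for luciferase measurement.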
Starred values were filed as active, the others as inactive; ? = inconclusive; nt = not tested or not shown; [ ] = dose if it differs, or a comment. Most compounds without a hit are left out; they make up all but 8% or so of the library.

SMILES	SARS PLpro yeast	HCV inh	MARV entry inh	FMDV inh	LASV entry inh	HCMV antiviral
COc1cc2c(cc1OC)-c1c3c(cc4c1[C@@H](C2)N(C)CC4)OCO3	22%	?	-40%	?	?	-76*
CCC(CC)C(=O)Nc1cccc(C(=O)Nc2ccc3c(c2)OCO3)c1	2%	7.9µM*	19%	41%	0%	-38
Cc1cc(C)c(/C=N/NC(N)=O)c(C)c1/C=N/NC(N)=O	2%	5%	?	7%	-1%	?
CC(Oc1ccc(Br)cc1)c1nc2c3ccccc3nc(=S)n2[nH]1 (stereo not given)	-3%	-2%	?	-14%	?	-29
CCCC[n+]1ccn(C2=C([O-])c3ccccc3C(=O)/C2=N\S(=O)(=O)c2ccc(Cl)cc2)c1	0%	?	nt	-15%	nt	-73*
COc1ccc(-n2cc(C(=O)NC(C)c3ccccc3)c3ccccc3c2=O)cc1 (stereo not given)	nt	nt	nt	-4%	-1%[46.1 µM]	18
Brc1ccc2ncnc(Nc3ccc(N4CCOCC4)cc3)c2c1	-7%	?	?	?	?	-82*
CN1CCN(C2=Nc3ccccc3Sc3ccc(Cl)cc32)CC1	nt	nt	nt	10%	nt	nt
COc1cc2nc(N3CCNCC3)nc(N)c2cc1OC	-2%	22µM*	?	9%	4%	?
O=S(=O)(NCC(c1cccnc1)N1CCN(c2ccc(F)cc2)CC1)c1cc(F)ccc1F (stereo not given)	nt	-5%	-12%	-16%	-9%	-27
Cc1cc(C)nc(N2CCCC(C(=O)Nc3ccc4nc(C)c(C)nc4c3)C2)n1 (stereo not given)	-9%	5.6µM*	?	-24%	4%	15
CCCSc1ncc(Cl)c(C(=O)Nc2c(C(=O)c3ccc(C)cc3)oc3ccccc23)n1	nt	nt	?	-12%	?	-24
O=C(NC(=S)Nc1nc(-c2ccc(Br)cc2)cs1)c1ccco1	-2%	2%	?	-11%	28%[46.1 µM]	?
CN1C(=O)CSc2ccc(NC(=O)N3CCN(c4ccccn4)CC3)cc21	15%	?	?	?	-7%	-18
COc1ccc(-c2nc3c4ccccc4n(CC(=O)Nc4cc(F)ccc4F)c(=O)n3n2)cc1	nt	nt	nt	1%	14%[46.1 µM]	50
Cc1ccc(-c2cc(C(=O)N3N=C(C(F)F)CC3(O)C(F)F)c3ccccc3n2)cc1C (stereo not given)	-38%	?	-26%	16%	5%	-89*
CC(=O)OC[C@H]1O[C@H](CC=NOC[C@@H](O)COCc2ccco2)C=C[C@H]1OC(C)=O	nt	nt	1%[14.2 µM]	nt	nt	nt
CCOc1ccccc1NC(=O)CSc1ccc(-c2sc(C)nc2C)nn1	-4%	?	?	25µM*	?	?
COC(=O)[C@H](C)Sc1nc2c(c(=O)n(C)c(=O)n2C)n1CCC(C)C	nt	nt	-14%	nt	nt	nt
O=S(=O)(Nc1ccc(Cc2ccncc2)cc1)c1ccc(Cl)s1	-3%	0%	?	-20%	-7%	26
O=C(O)CSC1=c2ccccc2=NC1c1cccs1 (stereo not given)	nt	nt	8%	nt	nt	nt
CCOc1cc(/C=C2/C(=O)ON=C2C)ccc1OCc1ccc(F)cc1	-4%	?	?	22%	-17%	-97*
Cc1cccc(NC(=O)N2CCC(CN3CCCCCC3)CC2)c1C	nt	nt	nt	-6%	22%[46.1 µM]	?
COc1ccc(CCNC(=O)c2cc(-c3ccc(C)cc3)nc3n[nH]c(-c4ccc(F)cc4)c23)cc1OC	nt	nt	nt	-9%	28%[46.1 µM]	-21
O=C(O)c1cccc2c1C(=O)c1cc([N+](=O)[O-])cc([N+](=O)[O-])c1-2	nt	nt	nt	-4%	nt	74
CCc1c(C)c2ccc(O)c(CN3CCCC3)c2oc1=O	1%	-1%	11%[46.1 µM]	-3%	?	35
O=C(NCc1nnc(SCc2ccc(F)cc2)n1-c1ccccc1)C12CC3CC(CC(C3)C1)C2	-3%	-27%	?	40µM*	?	46

From PubChem
